Laboratory results: PubChem BioAssay (NCATS)
Records with an inconclusive call do not appear. Calls of active or inactive are those of the source. Calls come from the whole dose curve; as a rule, active = well fitted curve in the direction sought with a large enough effect; inconclusive = small, poorly fitted or top-dose-only effect, or another doubt; inactive = no such curve, though single readings can be large; an effect the other way counts as inactive or inconclusive. Residues, ends and D or L forms follow the SMILES beside them.

Legend:
[1] = BET inhibitor-based combinations targeting novel dependencies in MECOM-rearranged (r) AML: MV-4-11 cell line (AID 2202233); note: nearly all actives have a fitted effect of over 45% in size
How it was run: (§1)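 Activity is given as area under the curve and as Z-AUC, mean-centred within each cell line. It comes from 11-point dose curves normalized to DMSO and empty wells. CellTiter-Glo luminescence was read after 48 hr drug exposure of 500 cells/well.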

[2] = BET inhibitor-based combinations targeting novel dependencies in MECOM-rearranged (r) AML: UCSD-AML1 cell line (AID 2202235); note: nearly all actives have a fitted effect of over 40% in size
How it was run: as §1

[3] = BET inhibitor-based combinations targeting novel dependencies in MECOM-rearranged (r) AML: AML-191 cell line (AID 2202236; note: nearly all actives have a fitted effect of over 35% in size)
How it was run: (§2)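 Cells were plated at 500 per well and exposed to an 11-point dose series of each drug for 48 hr. Viability was measured by CellTiter-Glo luminescence, normalized to DMSO and empty-well controls, and summarized as AUC and per-cell-line Z-AUC.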

[4] = BET inhibitor-based combinations targeting novel dependencies in MECOM-rearranged (r) AML: AML-194 cell line (AID 2202237; note: nearly all actives have a fitted effect of over 40% in size)
How it was run: as §2

[5] = BET inhibitor-based combinations targeting novel dependencies in MECOM-rearranged (r) AML: HNT-34 cell line (AID 2202234); note: nearly all actives have a fitted effect of over 35% in size
How it was run: as §1
Potency is the fitted concentration of half-maximal effect.

SMILES	Potency [1]	Potency [2]	Potency [3]	Potency [4]	Potency [5]	outcome [5]
Cc1ccc([C@@H]2O[C@H](CO)[C@@H](O)[C@H](O)[C@H]2O)cc1Cc1ccc(-c2ccc(F)cc2)s1	13.2 µM (active)	inactive	20.9 µM (active)	inactive		
CC[C@H](C)C(=O)O[C@H]1C[C@H](O)C=C2C=C[C@H](C)[C@H](CC[C@@H](O)C[C@@H](O)CC(=O)O)[C@H]21	inactive	inactive		inactive	inactive	
CC1=C2C[C@H]3[C@@H](CC[C@@H]4C[C@H](NS(C)(=O)=O)CC[C@@]43C)[C@@H]2CC[C@@]2(C1)O[C@@H]1C[C@H](C)CN[C@H]1[C@H]2C	16.6 µM (active)		20.9 µM (active)		16.6 µM (active)	
O=C(Nc1cccc(Nc2ncc(Br)c(NCCc3cnc[nH]3)n2)c1)N1CCCC1	0.118 µM (active)	1.18 µM (active)	5.25 µM (active)	5.9 µM (active)	1.66 µM (active)	
Cc1ccc(Nc2nnc(Cc3ccncc3)c3ccccc23)cc1Br	16.6 µM (active)	inactive			20.9 µM (active)	
CCCCN(CCCC)CCC(O)c1cc2c(Cl)cc(Cl)cc2c2cc(C(F)(F)F)ccc12 (stereo not given)	18.6 µM (active)	26.3 µM (active)		29.5 µM (active)		
C[C@H]1CNC(=O)c2cnn3ccc(nc23)N[C@H](C)c2cc(F)ccc2O1	1.32 µM (active)	0.833 µM (active)			0.833 µM (active)	
Fc1ccc(-c2csc3ncnc(NCc4ccc5c(c4)OCO5)c23)cc1	20.9 µM (active)	20.9 µM (active)	16.6 µM (active)			
CC(C)Oc1ccc(C(=O)N[C@H](CNC(=O)CN(C)C)Cc2ccc(-c3cn4cccc([C@H](C)O)c4n3)cc2)cc1Cl	0.166 µM (active)	0.332 µM (active)	0.263 µM (active)	0.332 µM (active)		
CCCN(CCC)C(=O)C1=Cc2ccc(-c3ccc(C(=O)N4CCCC4)cc3)cc2N=C(N)C1	16.6 µM (active)	inactive	18.6 µM (active)		18.6 µM (active)	
COc1ccc(Cl)cc1-c1cc(=O)[nH]c(=S)n1CC(N)=O	inactive	inactive		inactive	inactive	
CONC(=O)Nc1ccc(-c2sc3c(c2CN(C)C)c(=O)n(-c2ccc(OC)nn2)c(=O)n3Cc2c(F)cccc2F)cc1	inactive	inactive		inactive	inactive	
Cc1cc2cc(Oc3ccnc(Nc4cccc(CS(=O)(=O)NCCN(C)C)c4)n3)ccc2[nH]1	3.32 µM (active)		18.6 µM (active)	16.6 µM (active)	13.2 µM (active)	
CCC1CCCCN1C(=O)n1ncc(C(O)(c2ccccc2)c2ccccc2)n1 (stereo not given)	14.8 µM (active)	20.9 µM (active)	14.8 µM (active)			
C[C@H](NC(=O)[C@H]1NCC[C@@H]1O)c1ccc(-c2noc(CCC3CCCC3)n2)cc1	inactive	inactive	20.9 µM (active)	inactive		
Cc1ccc(-c2ccc(C)cn2)nc1	inactive	inactive				
N[C@@H](CCC(=O)O)C(=O)N[C@@H](Cc1c[nH]c2ccccc12)C(=O)O (H-Glu-Trp-OH)	inactive			inactive	inactive	
Clc1ccc(C(Cn2ccnc2)OCc2ccsc2Cl)c(Cl)c1 (stereo not given)	23.5 µM (active)		23.5 µM (active)	23.5 µM (active)	18.6 µM (active)	
Cc1c(-c2ccc(-c3ccccc3F)cc2)nc2ccc(F)cc2c1C(=O)O	0.209 µM (active)	0.742 µM (active)		0.662 µM (active)	inactive	
Cc1ccc(-c2ncc(Cl)cc2-c2ccc(S(C)(=O)=O)cc2)cn1	inactive		inactive	inactive	inactive	
Cc1[nH]c(/C=C2\C(=O)Nc3ccc(S(=O)(=O)Cc4c(Cl)cccc4Cl)cc32)c(C)c1C(=O)N1CCC[C@@H]1CN1CCCC1	5.9 µM (active)	8.33 µM (active)	9.34 µM (active)	9.34 µM (active)	18.6 µM (active)	
COc1cc(OCc2cccc(-c3ccccc3)c2C)cc(OC)c1CN1CCCC[C@H]1C(=O)O	20.9 µM (active)	inactive				
O=C(Nc1ncc(SCCN2CCCC2)s1)[C@]1(c2ccc(S(=O)(=O)C3CC3)cc2)C[C@H]1C1CCCCC1	11.8 µM (active)		18.6 µM (active)	16.6 µM (active)	23.5 µM (active)	
O=C(NC1CC1)c1cccc(-c2ccc3c(NC(=O)C4CC4)n[nH]c3c2)c1	8.33 µM (active)	4.68 µM (active)		4.68 µM (active)	3.32 µM (active)	
[2H]c1nc(C)nc([2H])c1-c1cc(NC[C@@H](C)c2cccc3c(C(=O)NC)ccnc23)ncn1	inactive	inactive				inactive
